Source: PubChem BioAssay
FadD28 FP inh: inhibitors of Mycobacterium tuberculosis FadD28 bisubstrate binding. FadD28 bisubstrate probe binding, fluorescence polarization. inhibition, % at 12.5 µM. hit rate 0.22% among 360,000. AID 588549; in the data active = inhibition above about 8.5%, passing the limit was not always enough
Mtb FBA inh: inhibitors of M. tuberculosis fructose-bisphosphate aldolase; purified M. tuberculosis FBA, fluorescence read-out; inhibition, % at 1 µM; hit rate 2.3% among 360,000; in the data active = inhibition above about 27%;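 also: 0% = vehicle and 100% = reference inhibitor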
Target sequence (P9WQA3 whole entry, looked up): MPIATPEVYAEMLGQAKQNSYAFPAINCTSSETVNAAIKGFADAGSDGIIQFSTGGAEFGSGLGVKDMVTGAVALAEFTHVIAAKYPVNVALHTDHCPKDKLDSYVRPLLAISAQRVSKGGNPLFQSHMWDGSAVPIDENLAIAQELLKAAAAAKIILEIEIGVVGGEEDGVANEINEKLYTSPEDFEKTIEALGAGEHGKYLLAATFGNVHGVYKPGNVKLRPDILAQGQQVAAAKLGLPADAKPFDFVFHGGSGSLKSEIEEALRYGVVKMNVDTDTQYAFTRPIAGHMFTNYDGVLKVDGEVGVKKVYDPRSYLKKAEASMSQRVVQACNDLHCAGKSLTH
GDH-TPI inh: inhibits GDH-TPI coupling enzymes, artifact for Mtb FBA screen. GDH-TPI coupled enzyme counterscreen, NADH absorbance. inhibition, % at 4.8 µM. hit rate 1.2% among 360,000; in the data active = inhibition above about 30%;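 also: 0% = DMSO wells and 100% = wells lacking the enzyme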
Rv3671c inh: Rv3671c (M. tuberculosis) protease inhibition; inhibition, % at 5.96 µM; hit rate 0.048% among 320,000; AID 2606; in the data active = inhibition above about 38%;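 also: extracellular domain of Rv3671c used as enzyme; 0% = enzyme with DMSO and 100% = no enzyme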
Mtb hypoxia inh: Mtb hypoxia fluorescent reporter inhibition. M. tuberculosis hypoxia-regulated fluorescent reporter, fluorescence. fluorescence inhibition, % (no concentration beside the values). hit rate 0.1% among 300,000. AID 1159583; in the data active = fluorescence inhibition mostly above about 23%, no sharp cut-off; inactive = mostly below about 17%
UGM FP inh: inhibitors of M. tuberculosis UDP-galactopyranose mutase; hit rate 0.06% among 320,000; AID 504406; inhibition, % at 10 µM; purified UGM, fluorescence polarization probe displacement; P9WIQ1; in the data active = inhibition above about 10%, passing the limit was not always enough
* = called active by the depositor; ? = inconclusive; . = not tested or not shown; + = active, no number. A selection: hits, their analogues and other compounds. The true share with any hit is near 3.5%.

SMILES	FadD28 FP inh	Mtb FBA inh	GDH-TPI inh	Rv3671c inh	Mtb hypoxia inh	UGM FP inh
O=C(O)c1ccc(N/N=C/c2ccc(OC(=O)c3cccc(Cl)c3)cc2)cc1	1	8	31*	-5	.	0
COc1cc(-c2cc(C(=O)Nc3ccc(N4CCOCC4)cc3)c3ccccc3n2)cc(OC)c1OC	-2	-2	42*	6	-7	-2
COc1cc(/C=N/NC(=O)c2ccc3c(c2)OCCO3)cc(Br)c1O	-2	0	36*	7	.	.
O=C(Nc1ccccc1)C1CCN(S(=O)(=O)c2cccs2)CC1	-1	8	5	1	0	.
COC(=O)C1=C(c2ccc(Cl)c(C(F)(F)F)c2)CC2CCC1N2C (stereo not given)	.	.	.	.	4	.
Cc1ccc(C)n1C(CC(=O)O)c1ccc(C#N)cc1 (stereo not given)	11*	-1	1	0	0	2
COC(=O)CSC1=C(C#N)C(=O)NC(c2ccccc2)S1 (stereo not given)	-2	-7	41*	-3	2	1
CN(CCO)S(=O)(=O)c1ccc2c(c1)C(=NNC(N)=O)c1cc(S(=O)(=O)N(C)CCO)ccc1-2	-2	3	56*	-9	-1	0
CC(=O)Nc1ccc(Nc2c3c4c(cccc4n(C)c2=O)C(=O)c2ccccc2-3)cc1	-3	-5	20	15	.	4
O=C(COc1cccc2ccccc12)NN=C/C=C/c1ccccc1	.	.	.	.	-10	.
O=C(/C=C/c1ccc(-c2cccc([N+](=O)[O-])c2)o1)N1CCOCC1	0	0	38*	-20	-1	2
COc1ccc(C=NNC(=O)c2nnn(-c3nonc3N)c2CN(C)c2ccccc2)cc1	.	.	.	.	8	.
O=C(NN=Cc1ccco1)c1cncc(Br)c1	.	.	.	.	-8	.
NC(=S)N/N=C/c1c[nH]c2ccccc12	-4	-1	56*	-2	.	-1
O=c1[nH]c2ccccc2c(O)c1-c1ccccc1	0	7	22	-6	.	-1
O=C1CC(C(=O)Nc2ccc(Br)cc2)S/C(=N\N=C\c2ccco2)N1 (stereo not given)	?	0	52*	-21	.	-4
CCCCn1c(NS(=O)(=O)c2ccc(C)cc2)c(C(=O)OCC)c2nc3ccccc3nc21	-2	16	8	-151	.	-2
O=C(O)c1ccc(NN=C/C=C/c2ccc([N+](=O)[O-])o2)cc1	.	.	.	.	68*	.
C#CCOCCOCCOCCNc1nc(N2CCN(C(=O)Cn3cc(CCCN=C(N)N)nn3)CC2)nc(N2CCN(C(=O)C(CCCCN)n3cc(CCCC)nn3)CC2)n1 (stereo not given)	.	.	.	.	2	.
Cn1c(=O)c2cc(NC(=O)Nc3cccnc3)ccc2n1Cc1cccc(C(F)(F)F)c1	?	114*	5	.	.	.
CC=C(C)C(=O)NC(C)CN1C2=NCC(C(C)C)N2CC1Cc1ccc(OC)cc1 (stereo not given)	.	.	.	.	-3	.
CN(C)c1ccc(/C=[N+](\[O-])C(C)(C)C=NO)cc1	.	.	.	.	0	.
COc1cccc(NC(=O)CCc2ccccc2)c1	-2	3	8	10	5	0
COc1ccc(CCn2c(-c3ccccc3)nc3c(c(=O)c4ccccc4n3C)c2=O)cc1	.	.	.	-7	-3	-2
COc1cc(/C=N/NC(=O)c2cnccn2)cc(OC)c1OC	-1	-1	32*	-8	.	.
SMILES	FadD28 FP inh	Mtb FBA inh	GDH-TPI inh	Rv3671c inh	Mtb hypoxia inh	UGM FP inh
c1ccc2c(c1)CCC2=NNc1nc2ccccc2[nH]1	.	.	.	.	-14	.
COc1ccc(-n2c(=O)/c(=C\c3cccs3)s/c2=C(/C#N)C(=O)NCCN2CCOCC2)cc1	1	-5	34*	0	.	0
C=C(C)CNC(=S)NN=Cc1ccco1	.	.	.	.	18	.
O=C(CSc1n[nH]c(=O)[nH]c1=O)N/N=C/C=C/c1ccccc1	0	-1	43*	1	.	0
CCc1cc2c(CN3CCN(CCO)CC3)cc(=O)oc2cc1O	-3	187*	21	-4	-10	0
O=C(NCCN1C(=O)S/C(=C\c2ccccc2F)C1=O)C1=COCCO1	-2	3	42*	5	8	-3
COc1cc(C(=O)C(=O)c2ccc(OC)c(OC)c2)ccc1O	-4	-6	32*	.	5	.
COC(=O)C1=C(c2ccc(Cl)c(C(F)(F)F)c2)CC2CCC1N2C(=O)NCc1ccc2c(c1)OCO2 (stereo not given)	.	.	.	.	2	.
COC(=O)c1scc(C#N)c1NN=C(C#N)S(=O)(=O)c1ccc(Cl)cc1	.	.	.	.	-5	.
COc1cc(/C=C/C(C)=NNc2ccccc2)ccc1O	0	1	32*	.	19	.
COc1ccc(OCC(=O)Nc2ccc(N3CCOCC3)c(Cl)c2)cc1	4	-1	0	1	.	1
O=C(COC(=O)c1ccccn1)NCc1cccc(Cl)c1	-1	0	10	.	2	.
COc1cccc(-c2c(-c3cc(OC)cc(OC)c3)n(C)c3ccc(Br)cc23)c1	0	7	23	-4	2	1
COc1ccc(/C=C(\C#N)C(=O)NCc2ccccc2)cc1	-1	-2	40*	-5	4	-4
Cc1cc(N/N=C/c2c[nH]c3ccccc23)c2ccccc2n1	-1	3	3	0	.	2
N#Cc1ccc(C=NNC(=O)c2cccc(S(=O)(=O)N3CCOCC3)c2)cc1	.	.	.	.	-1	.
N#Cc1c(-c2cccs2)cc(-c2ccccn2)nc1N	-2	78*	13	-11	.	-1
Cc1cc(=O)oc2c3c(cc(OCC(=O)N4CCC(C(=O)O)CC4)c12)OC(C)(C)CC3	1	+	22	5	.	-3
COc1ccc(N2CCN(S(=O)(=O)c3c(C)noc3/C=C/N(C)C)CC2)cc1	1	2	40*	0	-2	1
Cc1c(C(=O)/C=C/N(C)C)nnn1-c1ccc(Cl)cc1Cl	2	-3	33*	-5	-1	2
CCOC(=O)c1cc2nc(-c3ccccc3)cc(C)n2n1	0	8	7	-3	-3	1
COc1ccc(C(=O)N2CC3(CC(c4cccc(NC(=O)COc5ccc(Cl)cc5)c4)=NO3)CC2C(N)=O)cc1 (stereo not given)	.	.	.	.	8	.
CCOc1ccc(C(=O)N/N=C/c2ccc(-c3ccc(S(=O)(=O)Nc4ncccn4)cc3)o2)cc1	-9	26	35*	0	.	3
CC(C)(O)c1ccccc1CC[C@@H](SCC1(CC(=O)O)CC1)c1cccc(/C=C/c2ccc3ccc(Cl)cc3n2)c1	-1	6	31*	-58	.	-3
CC/C(=N\NC(=O)c1ccccc1)c1c(O)n(C2CCCCC2)c(=O)[nH]c1=O	-1	1	25	-2	0	1
CN(C)c1ccc(/C=N/NC(=O)CCC(=O)NCc2ccccc2)cc1	-3	23	32*	-1	.	0
Cc1noc(/C=C/N(C)C)c1S(=O)(=O)N1CCCC(C(=O)NCCC2=CCCCC2)C1 (stereo not given)	-1	-1	46*	-13	-4	0
CC(C)(C)c1ccc2c(c1)OC(C(=O)NN=Cc1ccc([N+](=O)[O-])o1)CO2 (stereo not given)	.	.	.	.	8	.
